# Among all 310,000 compounds or so, about 14,000 (4.5%) showed an effect of 50% or more. The effect is printed as a negative number. What follows is part of a selection rich in strong results, with near analogues and random picks from the rest.
# Biological target: human ether-à-go-go-related gene (hERG) potassium channel (human, UniProt Q12809)
# Assay: primary screen, population patch clamp on CHO cells stably expressing hERG; higher = less effect of the substance
# 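Further: peak tail current of the secondary pulse compared with the same well before compound.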
# human ether-à-go-go-related gene (hERG) potassium channel, sequence (Q12809 whole entry, looked up): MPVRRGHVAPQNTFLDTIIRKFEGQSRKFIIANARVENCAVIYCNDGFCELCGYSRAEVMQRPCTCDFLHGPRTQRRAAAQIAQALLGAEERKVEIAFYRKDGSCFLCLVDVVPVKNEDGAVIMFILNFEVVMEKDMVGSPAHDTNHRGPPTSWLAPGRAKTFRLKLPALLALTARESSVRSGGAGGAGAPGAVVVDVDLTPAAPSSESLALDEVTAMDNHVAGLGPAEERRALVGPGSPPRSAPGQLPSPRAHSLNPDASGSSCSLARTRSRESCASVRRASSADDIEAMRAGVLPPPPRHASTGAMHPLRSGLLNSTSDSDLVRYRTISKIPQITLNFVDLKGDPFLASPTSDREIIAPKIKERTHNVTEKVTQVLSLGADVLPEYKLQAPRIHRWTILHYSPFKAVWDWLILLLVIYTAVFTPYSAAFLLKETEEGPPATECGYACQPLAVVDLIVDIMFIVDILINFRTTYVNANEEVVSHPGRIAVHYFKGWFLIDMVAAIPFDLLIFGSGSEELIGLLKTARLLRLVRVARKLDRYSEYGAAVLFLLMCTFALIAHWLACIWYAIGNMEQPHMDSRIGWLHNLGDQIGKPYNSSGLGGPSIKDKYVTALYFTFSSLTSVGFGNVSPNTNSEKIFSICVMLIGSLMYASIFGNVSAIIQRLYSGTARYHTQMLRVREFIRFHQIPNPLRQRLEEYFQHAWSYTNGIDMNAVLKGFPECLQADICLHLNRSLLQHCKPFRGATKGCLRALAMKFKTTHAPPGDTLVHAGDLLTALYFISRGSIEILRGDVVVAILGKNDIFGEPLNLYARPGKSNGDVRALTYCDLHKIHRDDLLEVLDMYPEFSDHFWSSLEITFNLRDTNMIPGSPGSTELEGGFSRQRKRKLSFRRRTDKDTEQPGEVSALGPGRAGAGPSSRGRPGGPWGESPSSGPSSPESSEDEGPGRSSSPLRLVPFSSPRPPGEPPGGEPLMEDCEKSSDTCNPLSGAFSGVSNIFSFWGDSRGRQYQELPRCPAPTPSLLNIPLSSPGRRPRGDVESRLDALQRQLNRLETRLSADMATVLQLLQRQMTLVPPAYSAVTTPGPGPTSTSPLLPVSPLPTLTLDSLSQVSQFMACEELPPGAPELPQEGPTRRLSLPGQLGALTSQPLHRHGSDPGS
row,Structure (SMILES),"hERG current change (%, negative = inhibition) at 10uM [%]"
1,COC(=O)c1cn(S(=O)(=O)c2ccccc2)c2ccccc12,13
2,CC1CCCN(CCCNC(=O)C2CC(=O)N(c3ccc(F)c(Cl)c3)C2)C1 (stereo not drawn),-37.9
3,CCOc1ccc2[nH]c3c(NCCO)ncnc3c2c1,23.1
4,CNC(=O)COC(=O)c1ccccc1Oc1ccccc1,-5.63
5,Cc1ccc(Cl)cc1NC(=S)N(CCCN1CCOCC1)Cc1ccco1,-28.5
6,CCN(CC)CCC(c1ccc(N(C)C)cc1)c1c(OC)cc(OC)c2ccc(=O)oc12 (stereo not drawn),-11.7
7,COCC1CCCN(Cc2cn(Cc3ccccc3)nc2-c2cc3ccccc3o2)C1 (stereo not drawn),-72.8
8,CCOC(=O)c1cc2c(=O)n3ccccc3nc2n(CCCOC)c1=NC(C)=O,-27.5
9,C[N+](C)(C)CC(=O)Nc1ccc(Cl)cc1C(=O)c1ccccc1.[Br-],21.4
10,C=CCN1C(=O)C2C(C(=O)NC3CCCC3)C3C=CC2(O3)C1C(=O)NC1CCCC1 (stereo not drawn),19
11,Cl.c1ccc2c3c([nH]c2c1)C1(CCCCC1)NCC3,2.11
12,Cc1ccc(S(=O)(=O)NCc2ccc(C(=O)NCCCN3CCC(Cc4ccccc4)CC3)cc2)cc1,-80.6
13,Cc1nnc2ccc(-c3cccc(NS(C)(=O)=O)c3)nn12,-17.1
14,Cc1cccc(-n2c(C)nc3c(cnn3-c3ccc(F)cc3)c2=O)c1,-12.6
15,COc1ccc(NC(=O)CN2CCN(CC(=O)Nc3ccc(OC)cc3)CC2)cc1,-76.6
16,Cc1ccc(Cn2nnnc2CN2CCC(O)(c3ccccc3F)CC2)cc1,-21.5
17,COc1ccccc1NC(=O)C1CCCCN1S(=O)(=O)c1ccc(F)cc1 (stereo not drawn),-27.9
18,O=C(N/N=C/c1cc([N+](=O)[O-])ccc1O)c1cccc(N2CCCC2=O)c1,3.22
19,Cc1ccc(S(=O)(=O)N2CCCCC2)cc1NC(=O)COC(=O)CNC(=O)c1cc(Cl)cc([N+](=O)[O-])c1,-51.4
20,C#CCOCCOCCOCCNc1nc(N2CCN(C(=O)[C@H](CCC(=O)O)n3cc(C(N)CO)nn3)CC2)nc(N2CCN(C(=O)[C@H](Cc3ccc(O)cc3)n3cc(C(N)[C@H](C)CC)nn3)CC2)n1.Cl (stereo partly drawn),9.89
21,CCN(Cc1ccccc1)C(=O)c1cccc(S(=O)(=O)N2CCN(c3ccccc3)CC2)c1,-15.8

row,Structure (SMILES),"hERG current change (%, negative = inhibition) at 10uM [%]"
1,Nc1c2c(nc3ccn(-c4ccccc4)c(=O)c13)CCCCC2,-58.8
2,O=C(Cc1ccccc1)N/N=C/c1ccccc1Cl,2.14
3,O=C(Cc1c[nH]c2ccccc12)Nc1nccs1,0.956
4,Cc1ccccc1Nc1nc(N2CCOCC2)nc(N2CCOCC2)n1.Cl,14
5,CC1CC(C)CN(CC(O)COc2ccc3c(c2)CCC3)C1.Cl (stereo not drawn),-53.2
6,O=C(NN1C(=O)c2ccccc2NC1c1ccco1)c1ccccc1 (stereo not drawn),-0.469
7,COc1ccc(C(=O)NC2=C(C#N)CCC2)cc1OC,9.08
8,CC(C)(C)CN1CCNC(=O)C1CC(=O)NC1Cc2ccccc2C1 (stereo not drawn),4.08
9,Cn1c(OCc2ccc3c(c2)OCO3)nc2c1c(=O)n(Cc1cccc(Cl)c1)c(=O)n2C,-0.643
10,C=CCn1c(NCCc2ccccc2)nc2c1c(=O)n(C)c(=O)n2C,-1.17
11,Cc1cc(NC(=O)CSc2nnc3c(C)cc4cc(C)c(C)cc4n23)no1,20
12,CCOc1ccc(OCC)c(NC(=O)C2CCN(c3ncccn3)CC2)c1,-30
13,Cc1nc2c(-c3ccc(F)cc3)c(C)nn2c(C)c1CCC(=O)N1CCC2(CC1)OCCO2,-67.8
14,Cc1nnc2ccc(N3CCN(C(=O)c4ccccc4)CC3)nn12,-0.844
15,O=C(NCCc1cccc(C(F)(F)F)c1)C1CCC(=O)N(CCc2cccc(F)c2)C1 (stereo not drawn),-56.8
16,CCOC(=O)C1(CC2CCCCO2)CCN(Cc2nccn2-c2cccc(C)c2)CC1 (stereo not drawn),13.2
17,COc1cccc(NC(=O)CCC2CCN(C(=O)c3ccc(C(C)=O)s3)CC2)c1,-36.9
18,CCOC(=O)c1cnc(-n2nc(C)cc2C)nc1Oc1ccc(C#N)cc1,21.3
19,CC(C)c1ccc(-c2c(NCCc3ccccc3)c(=O)c2=O)cc1,22.1
20,O=C(O)C(=O)O.c1ccc(COc2ccc(OCCN3CCCC3)cc2)cc1,-60.3
21,COc1cccc(C(=O)CSc2nc3ccccc3n2CC(=O)N(C(C)C)C(C)C)c1,-5.36

# — PMC4336329 (PLoS ONE, 2015)
